Test results as given in PMC5540273 (PLoS ONE, 2017).

What was measured:
Details in all cases: concentration: 1 μM,replicates: in singlicate; n = 1
NEK11 = tested on: NEK11
NEK1 = tested on: NEK1
NEK2 = tested on: NEK2
NEK3 = tested on: NEK3
NEK4 = tested on: NEK4
NEK5 = tested on: NEK5
NEK6 = tested on: NEK6
NEK7 = tested on: NEK7
NEK9 = tested on: NEK9
NIK = tested on: T1, NIK
T1 construct: gene MAP3K14
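Also: KINOMEscan kinase panel screen.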

Compound | %Inh (NEK11) | %Inh (NEK1) | %Inh (NEK2) | %Inh (NEK3) | %Inh (NEK4) | %Inh (NEK5) | %Inh (NEK6) | %Inh (NEK7) | %Inh (NEK9) | %Inh (NIK)
C[C@@H]1CNc2c(sc3ccc4nc(-c5ccncc5)ccc4c23)C(=O)N1 | 0% | 0% | 0% | 30% | 0% | 0% | 3% | 5% | 0% | 90.3%
N#Cc1cccc(C(=O)NC2CCN(c3ccnc(Nc4ccc(F)cc4)n3)C2)c1 (stereo not drawn) [GSK1379708] | 3% | 0% | 0% | 7% | 11% | 5% | 12% | 0% | 0% | 13%
O=C(NCC1CC1)c1ccc(-c2cc(C(=O)NC3CC3)ccc2F)cc1 [GW810445] | 0% | 3% | 0% | 0% | 0% | 0% | 0% | 0% | 0% | 0%
CSc1nccc(-c2c(-c3ccc(F)cc3)ncn2CCCN2CCOCC2)n1.Cl [SB-217146] | 0% | 0% | 0% | 38% | 0% | 0% | 0% | 8% | 0% | 33%
c1ccc(Oc2ccc(Nc3ccnc4ccc(-c5ccccn5)cc34)cc2)cc1 [GW407034] | 0% | 0% | 0% | 9% | 28% | 0% | 1% | 0% | 0% | 9%
Cl.c1ccc(Oc2ccc(Nc3ccnc4cc(-c5ccc(CN6CCNCC6)o5)ccc34)cc2)nc1 [GW567142] | 0% | 0% | 6% | 2% | 0% | 0% | 0% | 5% | 17% | 7%
O=C1NCCc2[nH]c(-c3ccncc3)cc21 | 0% | 0% | 0% | 18% | 0% | 2% | 29% | 0% | 0% | 44%
Cc1ccn2nc(-c3ccc(F)cc3)c(-c3ccncc3)c2c1.Cl [GW457859] | 43% | 12% | 0% | 3% | 0% | 0% | 0% | 0% | 4% | 38%
Cc1ccc(CC(=O)N2CCc3cc(-c4cn(C)c5ncnc(N)c45)ccc32)cc1 [GSK2634758] | 59% | 31% | 96.9% | 7% | 11% | 45% | 19% | 0% | 20% | 16%
CCn1c(-c2nonc2N)nc2cncc(Br)c21 [SB-738004] | 40% | 0% | 0% | 19% | 0% | 10% | 19% | 0% | 11% | 79%
O=C(Nc1cccc(C(F)(F)F)c1)c1cccc(Oc2ccc3nccn3n2)c1 | 52% | 0% | 0% | 17% | 0% | 12% | 2% | 0% | 0% | 36%
O=C(Nc1ccc(Oc2ccc3nc(NC(=O)C4CC4)cn3n2)c(F)c1)c1cccn(-c2ccccc2)c1=O | 0% | 0% | 0% | 8% | 0% | 54% | 6% | 0% | 0% | 0%
NC(=O)Nc1sc(-c2ccc(F)cc2)cc1C(N)=O [GW789449] | 0% | 0% | 0% | 47% | 19% | 36% | 13% | 0% | 0% | 37%
C[C@@H](Oc1cc(-n2cnc3ccc(-c4ccncc4)cc32)sc1C(N)=O)c1ccccc1Cl [GSK483724] | 0% | 51% | 86% | 0% | 4% | 72% | 14% | 17% | 76% | 1%
Cn1ccc2ncnc(Oc3ccc(NC(=O)Nc4cncc(C(F)(F)F)c4)c(Cl)c3)c21 | 0% | 0% | 0% | 13% | 0% | 0% | 0% | 0% | 0% | 0%
COC(=O)Nc1nc2cc(Oc3ccc(NC(=O)Nc4cc(C(F)(F)F)ccc4Cl)cc3)ccc2[nH]1.Cl [GW697465] | 29% | 0% | 0% | 0% | 3% | 0% | 0% | 0% | 28% | 0%
Cc1ccc2c(-c3ccnc(Nc4ccc(C(F)(F)F)cc4)n3)cnn2n1 [GW819776] | 0% | 0% | 0% | 78% | 9% | 84% | 0% | 2% | 6% | 10%

Compound | %Inh (NEK11) | %Inh (NEK1) | %Inh (NEK2) | %Inh (NEK3) | %Inh (NEK4) | %Inh (NEK5) | %Inh (NEK6) | %Inh (NEK7) | %Inh (NEK9) | %Inh (NIK)
CCN1CCN(CCCC(=O)Nc2n[nH]c3nc(-c4ccc(O)cc4)c(Br)cc23)CC1 [SB-731579] | 0% | 0% | 0% | 18% | 0% | 0% | 0% | 5% | 22% | 27%
CN1CCN(CCNc2nc3cc(Oc4ccc(NC(=O)Nc5cc(C(F)(F)F)ccc5F)cc4)ccc3[nH]2)CC1.Cl.Cl [GW768504] | 0% | 0% | 0% | 20% | 0% | 1% | 0% | 0% | 0% | 0%
CN(c1cccc(CNc2nc(Nc3ccc4c(c3)CC(=O)N4)ncc2C(F)(F)F)c1)S(C)(=O)=O | 0% | 0% | 0% | 20% | 0% | 17% | 23% | 0% | 6% | 21%
CCCC(=O)Nc1n[nH]c2ncccc12 [SB-601436] | 4% | 0% | 0% | 0% | 0% | 0% | 0% | 13% | 0% | 10%
CS(=O)(=O)c1cccc(CNc2nc(Nc3ccc4c(c3)[C@@H]3C[C@@H]4CNC3=O)ncc2C(F)(F)F)c1 | 0% | 0% | 0% | 23% | 1% | 0% | 19% | 12% | 2% | 26%
CC(=O)c1c(-c2ccncc2)[nH]c(-c2ccncc2)c1C [GW493036] | 0% | 0% | 0% | 47% | 4% | 19% | 0% | 0% | 27% | 28%
CC(C)S(=O)(=O)N1CCN(Cc2ccc3c(c2)nc(NC(=O)c2ccsc2)n3C[C@H](O)c2ccccc2)CC1 [GW635815] | 1% | 0% | 0% | 0% | 9% | 8% | 0% | 0% | 1% | 9%
CN(c1ccccc1CNc1nc(Nc2ccc3c(c2)CC(=O)N3)ncc1C(F)(F)F)S(C)(=O)=O | 0% | 0% | 0% | 32% | 0% | 0% | 26% | 64% | 53% | 0%
COC(=O)c1cccc(NC(=O)NC2CCN(c3ccnc(Nc4cc(OC)c(OC)c(OC)c4)n3)C2)c1 (stereo not drawn) [GSK1379767] | 0% | 52% | 22% | 17% | 0% | 100% | 0% | 37% | 26% | 32%
Nc1nccc(-c2ccc3c(N)n[nH]c3c2)n1 [GSK1034945] | 0% | 0% | 3% | 9% | 0% | 4% | 0% | 3% | 10% | 0%
CCn1c(-c2nonc2N)nc2cncc(CNC3CCNCC3)c21.Cl [SB-747651] | 11% | 0% | 0% | 15% | 28% | 2% | 0% | 6% | 38% | 13%
NC(=O)c1ccc(-c2cc3ncnc(SCC(=O)O)c3s2)cc1 | 0% | 0% | 0% | 35% | 0% | 0% | 7% | 0% | 0% | 0%
CCNCC(Cc1ccccc1)NC(=O)c1cc(Br)c(-c2ccnc3[nH]ccc23)s1.Cl.Cl (stereo not drawn) [GSK1383280] | 0% | 79% | 18% | 17% | 0% | 79% | 0% | 0% | 10% | 0%
Cc1ccc(Nc2ccnc(Nc3ccc4c(c3)CS(=O)(=O)C4)n2)cc1O.Cl [GW579362] | 5% | 31% | 17% | 46% | 3% | 70% | 0% | 23% | 27% | 27%
Cc1nnc(-c2ccc3occ(-c4ccc(S(C)=O)cc4)c3n2)o1 (stereo not drawn) | 0% | 0% | 0% | 23% | 0% | 0% | 0% | 0% | 0% | 0%
COc1cc2ncn(-c3cc(OCC4CCCCC4)c(C(N)=O)s3)c2cc1OC [GSK204559] | 0% | 12% | 40% | 0% | 10% | 9% | 0% | 21% | 33% | 16%
